High-throughput results (PubChem)
Only a selection was taken, and hits are over-represented in it overall.
Tg IFNy HTS – T. gondii growth inhibition with IFN-gamma, primary screen, cell-based. Toxoplasma gondii growth in IFN-gamma-treated host cells; stronger effect = lower value. activity change, negative = inhibition, % (test concentration not listed). hit rate 3.8% among 69,000; in the data active = activity change below about -70%, passing the limit was not always enough;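 note: host cells are HeLa cells infected with Toxoplasma gondii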
* marks the source's active call; other numbers are inactive results; ! = not active in a repeat.

SMILES	Tg IFNy HTS
CC(C)C(=O)c1cc2c(s1)CCN2C(=O)CN(C)C	-5
Cc1c(F)cccc1NC(=O)CNC(C)c1cc(F)cc(F)c1 (stereo not drawn)	-10
CN(CC1OCCc2ccccc21)C(=O)C(c1ccc(F)cc1)N(C)C (stereo not drawn)	0
O=C(O)CC1(CC(=O)Nc2ccc(OC(F)(F)F)cc2)CCCC1	36
N#Cc1ccc(N2CCC3(CC2)CC(Oc2cccnc2)CO3)cc1 (stereo not drawn)	-51
CC(C)C(=O)c1cc2c(s1)CCN2S(C)(=O)=O	-85*
COc1cc2ncnc(Nc3ccc(F)c(Cl)c3)c2cc1NC(=O)/C=C/CN1CCCCC1	-82*
Cc1ncc(CN2CCC(c3nn(C)c(=O)n3-c3ccccc3)CC2)s1	-6
Cc1ncc(-c2ccccn2)c(C2CCC(CNC(=O)c3scnc3C)CC2)n1 (stereo not drawn)	8
S=C(Nc1ccccc1)Nc1ccccn1	61
FC(F)(F)c1cc(-c2ccc(-c3ccn[nH]3)o2)cc(C(F)(F)F)c1	-106*
COC(=O)c1sccc1NC(=O)CCN1[C@@H]2CC[C@H]1CC(O)C2 (stereo partly drawn)	4
Cc1noc([C@]23CCO[C@H]2CCN(S(=O)(=O)N(C)C)C3)n1	1
COc1ccc(-c2nc3c(s2)CN(C(=O)Nc2ccccc2OC)CC3)cc1	7
CCN1C(=O)CCC2C1CCN2C(=O)c1ccc2[nH]ccc2c1 (stereo not drawn)	0
COC(=O)[C@@H]1C[C@H](NC(=O)c2cnnn2-c2ccccc2)CN1C	4
CCOc1ccc(-c2ccccc2NC(=O)C2CC2)cc1	23
O=C(Cn1ncc2c(N3CCN(c4ccccn4)CC3)ncnc21)Nc1ccc(Br)cc1	-15
CC(=O)N1CCC(C(=O)NCc2ccccc2)(N(C(=O)c2ccc(C)cc2)c2ccc(C(C)C)cc2)CC1	-98*
CC(C)Oc1cccc(F)c1-c1csc(C(N)=O)c1	-3
CCN(CC)S(=O)(=O)N1CCN(Cc2ccc(N3CCCC3=O)cc2)CC1	-8
Cc1cc(C)cc(N2CCN(Cc3ccc(-c4ccn[nH]4)o3)CC2=O)c1	4
CCOc1cccc(CC(=O)N2CCc3c([nH]c4ccccc34)C2c2ccc(Cl)cc2)c1OCC (stereo not drawn)	-29
CCNc1ncc(-c2nccn2CCN(C)C)cn1	-1
COc1ccccc1-c1nc(Cn2nnc(C(=O)Nc3ccc(Br)c(C)c3)c2C)c(C)o1	287
SMILES	Tg IFNy HTS
O=C(O)CCCN1CCC(O[C@@H](c2ccc(Cl)cc2)c2ccccn2)CC1	34
CC1CCN(c2ncnc3c2cnn3CC(=O)NCc2ccc(F)cc2)CC1	-95*
CC(Cn1cnc2c3cc(F)ccc3n(CC(=O)NC3CCCC3)c2c1=O)c1ccccc1 (stereo not drawn)	-102*
COc1ccc(CCNC(=O)C2CCCN2C(=O)Nc2ccc(C)cc2)cc1OC (stereo not drawn)	23
COc1cc(C)ccc1OCCNS(=O)(=O)c1cn(C)c(=O)n(C)c1=O	-12
O=C(CSc1nnc(-c2ccco2)o1)N1c2ccccc2Sc2ccc(Cl)cc21	15
CC(=O)N1Cc2nccn2CC(CN(C)Cc2ccco2)C1 (stereo not drawn)	13
COC(=O)C1=C(C)NC(C)=C(C(=O)OCCN(C)Cc2ccccc2)C1c1cccc([N+](=O)[O-])c1 (stereo not drawn)	16
CCOc1ccc2[nH]c(=O)c(CN(C)Cc3cc(C)on3)cc2c1	-18
CCCCn1c(=O)c2c(nc3n2CCCN3CCc2ccccc2)n(C)c1=O	-97*
CCCCN(CC)c1nc(C(=O)OCC)nc2ccccc12	-87*
COc1ccccc1C(=O)Nc1ccc(-c2nc(-c3ccccc3)co2)cc1	-26
OCCOCCN1CCN(C(c2ccccc2)c2ccc(Cl)cc2)CC1 (stereo not drawn)	-97*!
CC(C)NC(=O)N1CCC2(CC1)CCn1c(-c3cnn(C)c3)cnc12	-5
CC(=O)N(C)C1CCC2(CC1)CN(C(=O)C(C)C)Cc1ccccc1O2 (stereo not drawn)	-3
Cc1ccccc1NC(=O)CC(=O)NCCC(=O)Nc1ccccc1F	2
CCOC(=O)c1cccc(NC(=O)c2nc(Nc3ccc(C)cc3)c3ccccc3n2)c1	57
N#CCC(=O)N1CCCn2c(nnc2Cn2cccn2)C1	-1
CN1CC2(CCCN(Cc3cn[nH]c3-c3ccc(F)cc3)CC2)OC1=O (stereo not drawn)	28
Cc1nc(C)n(CC(=O)Nc2ccc3c(c2)N(C)C(=O)CO3)n1	15
COc1coc(CN2CCCC(CCc3ccccc3C)C2)cc1=O (stereo not drawn)	-14
COc1ccc(C2c3[nH]c4ccccc4c3CCN2C(=O)c2ccc3c(c2)OCO3)cc1 (stereo not drawn)	-81*
CCN1C(=O)CCc2cc(NC(=O)c3ccc(C(C)C)cc3)ccc21	-105*
CN(Cc1nc2ccccc2[nH]1)C(=O)CCNC(=O)c1ccc(F)cc1	-49
CO[C@@H]1CN(C)C(=O)c2cc(NC(=O)c3cnccn3)ccc2OC[C@H](C)NC[C@H]1C	10
Cc1ccc(Sc2ccc(NC(=O)Nc3ccc(OC(F)(F)F)cc3)cn2)cc1	-67
Cc1nc(-c2ccc(F)cc2)sc1CCNC(=O)c1cccc(F)c1	-38
CCCc1ccc(C2CC(=O)Nc3cc4c(cc32)OCO4)o1 (stereo not drawn)	-88*
Cc1nc2ccc(C(=O)O)cc2nc1C	6
